Screening data: PubChem BioAssay, several laboratories
HTR5A inv ctr: HTR5A inverse agonism, opioid heterodimer counter-screen; P47898; inhibition, % at 9.3 µM; HTR5A cell line, luminescence; AID 504634; actives 0.083% (n = 340,000); in the data active = inhibition mostly above about 23%, no sharp cut-off; inactive = mostly below about 18%
Target sequence (P47898 whole entry, looked up): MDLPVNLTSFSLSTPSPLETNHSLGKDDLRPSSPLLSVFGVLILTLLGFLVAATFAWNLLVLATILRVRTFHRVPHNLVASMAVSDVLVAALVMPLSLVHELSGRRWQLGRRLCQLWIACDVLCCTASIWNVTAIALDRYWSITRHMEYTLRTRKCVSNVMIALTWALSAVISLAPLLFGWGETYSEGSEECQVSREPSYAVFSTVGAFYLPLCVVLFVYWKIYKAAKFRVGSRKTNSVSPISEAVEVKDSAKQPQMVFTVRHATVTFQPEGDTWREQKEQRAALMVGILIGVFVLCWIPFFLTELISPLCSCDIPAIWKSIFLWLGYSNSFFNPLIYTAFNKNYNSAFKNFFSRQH
OPRM1-OPRD1 inv: inverse agonists of human mu-delta opioid receptor heterodimerization; P35372+P41143; cell-based MOR-DOR heterodimer luminescence, inverse agonism; inhibition, % at 9.3 µM; actives 0.21% (n = 340,000); AID 504357; in the data active = inhibition above about 22%, passing the limit was not always enough
A1 inh: inhibitors of the anti-apoptotic protein A1, read as caspase activation | MEF A1-2A-BIM cells, Caspase-Glo 3/7 luminescence, 3 h; percent of clofoctol response, vehicle zero | caspase activation, % (concentration not given with the values) | actives 0.066% (n = 330,000) | AID 2462;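 active = over half of replicate activation scores above 10%, or exactly half above 10 with the replicate mean above 10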
OPRM1-OPRD1 ag: agonists of human mu-delta opioid receptor heterodimerization. cells, OPRM1-OPRD1 heterodimerization, luminescence. AID 504326. P35372+P41143. actives 0.3% (n = 340,000). activation, % at 9.3 µM
HTR5A ag ctr: HTR5A agonism, opioid heterodimer counter-screen. AID 504692. P47898. actives 0.61% (n = 340,000). activation, % at 9.3 µM. HTR5A agonist assay, luminescence, cell-based; in the data active = activation mostly above about 9.5%, no sharp cut-off; inactive = mostly below about 7.6%
OPRM1-D1 ag cf: confirmation of human OPRM1-OPRD1 heterodimerization agonists | shares compounds with OPRM1-OPRD1 ag | cells, MOR-DOR heterodimerization, luminescence complementation | activation, % at 9.3 µM | actives 45% (n = 830)
HTR5A ag counter: activates human HTR5A in OPRM1-OPRD1 agonist counter-screen; actives 8% (n = 830); activation, % at 9.3 µM; HTR5A agonist counterscreen, cell luminescence; shares compounds with OPRM1-OPRD1 ag; in the data active = activation above about 17%
Large screens that a line does not name were inactive (follow-up assays come after a bar, where shown). This is a sample that favours compounds with a hit; in the whole collection about 1.1% have one here. Rule as the data show it, unless noted: active = activation above about 18%; inactive = the rest.

COc1ccc([C@H]2CC(=O)C=C(c3c(C)cc(C)cc3C)C2)cc1	OPRM1-OPRD1 ag 26.6 | OPRM1-D1 ag cf inactive | HTR5A ag counter inactive
Cc1ccc(C2(O)CN(c3ccccc3C)C3=[N+]2CCS3)cc1 (centres undefined)	OPRM1-OPRD1 ag 349.0 | OPRM1-D1 ag cf 372.7 | HTR5A ag counter inactive
O=C(OCc1ccccc1)/C(=C/c1cccc(Br)c1)NC(=O)c1ccco1	OPRM1-OPRD1 ag 20.8 | OPRM1-D1 ag cf inactive | HTR5A ag counter inactive
Cc1ccc(/C=N/NC(=O)c2cccc(S(=O)(=O)Nc3cccc(Cl)c3)c2)o1	OPRM1-OPRD1 ag 19 | OPRM1-D1 ag cf 22 | HTR5A ag counter inactive
CCOC(=O)c1c(C)[nH]c(C(=O)OCC(O)=C(C#N)c2nc3ccccc3[nH]2)c1C	OPRM1-OPRD1 ag 37.5, HTR5A ag ctr 12.8 (no result: A1 inh) | OPRM1-D1 ag cf 31.2 | HTR5A ag counter inactive
CCN(CC(=O)Nc1ccc(NC(C)=O)cc1)C(=O)COc1ccc(C(=O)c2ccccc2)cc1	none
Cc1ccc(NC(=O)CNC(=O)c2sc3ccccc3c2Cl)nc1	OPRM1-OPRD1 ag 25.9 | OPRM1-D1 ag cf inactive | HTR5A ag counter inactive
COc1cc(/C=C(\C#N)c2nc3ccccc3[nH]2)cc(OC)c1O	none
CCOc1cc(C)c(S(=O)(=O)Nc2ccc(F)cc2)cc1C	OPRM1-OPRD1 ag 18.9 | OPRM1-D1 ag cf inactive | HTR5A ag counter inactive
Cn1c(CN2CCN(c3cccc(Cl)c3)CC2)nc2ccccc21	OPRM1-OPRD1 ag 29 | OPRM1-D1 ag cf 124 | HTR5A ag counter inactive
COc1ccc(-c2nn(-c3ccccc3C)cc2CNCc2cccnc2)cc1F	OPRM1-OPRD1 ag 72 | OPRM1-D1 ag cf 134 | HTR5A ag counter inactive
COc1ccc(C2CC(c3cccs3)=NN2C(=O)CCl)cc1OC (centres undefined)	none
CC(=O)Nc1sc(N/N=C/c2ccc(O)cc2)nc1-c1ccc(C)cc1	none
Cc1ccc(C2(O)CN(c3ccccc3)C3=[N+]2CCS3)cc1 (centres undefined)	OPRM1-OPRD1 ag 76.9 | OPRM1-D1 ag cf 194.2 | HTR5A ag counter inactive
Cc1ccc(Cn2ccc(=O)c(OCc3c(Cl)cccc3Cl)c2C)cc1	OPRM1-OPRD1 ag 28.4 | OPRM1-D1 ag cf inactive | HTR5A ag counter 24.2
CCN(c1ccccc1)S(=O)(=O)c1cc(C(=O)NCC(c2ccc(OC)cc2)N(C)C)ccc1C (centres undefined)	OPRM1-OPRD1 ag 20 (no result: A1 inh) | OPRM1-D1 ag cf inactive | HTR5A ag counter inactive
CCOC(=O)c1c(NC(=O)CCC(=O)O)sc2c1CCCCC2	none
COc1ccc(Cl)cc1NS(=O)(=O)c1cccc(C(=O)NC2CCN(Cc3ccccc3)CC2)c1	OPRM1-OPRD1 ag 18.4 (no result: A1 inh) | OPRM1-D1 ag cf 25.8 | HTR5A ag counter inactive
N#CC(=C=[N-])c1nc2ccccc2nc1-[n+]1cccc(NC(=O)c2ccccc2)c1	none
COc1cc2c(cc1OC)C(C)N(C(=O)C1=NN(c3cccc(C)c3)C(=O)CC1)CC2 (centres undefined)	none
COc1ccc(/C=N/NC(=O)c2ccc(COc3ccccc3Cl)o2)cc1	none
CCOc1ccc(-n2c(SCC(=O)Nc3ccccc3CC)nc3n[nH]c(C)c3c2=N)cc1	none (no result: HTR5A inv ctr, OPRM1-OPRD1 inv, OPRM1-OPRD1 ag, HTR5A ag ctr)
CCOC(=O)C1=C(C)N(CCCC(=O)O)C(=O)NC1c1ccccc1OS(=O)(=O)c1ccc(C)cc1 (centres undefined)	A1 inh inconclusive, OPRM1-OPRD1 ag 62.1 | OPRM1-D1 ag cf 57.5 | HTR5A ag counter inactive
CN1CCN(c2ccc(NC(=O)c3ccc(-c4ccc(Cl)cc4)o3)cc2)CC1	OPRM1-OPRD1 ag 305.8 | OPRM1-D1 ag cf 19.5 | HTR5A ag counter inactive
CC(=O)Cc1cc(O)c2ccccc2c1OC(=O)c1ccc(Br)cc1	OPRM1-OPRD1 ag 20 | OPRM1-D1 ag cf inactive | HTR5A ag counter inactive
NC1=C(Br)C(=O)c2ncccc2C1=O	OPRM1-OPRD1 ag 19.6 (no result: A1 inh) | OPRM1-D1 ag cf inactive | HTR5A ag counter inactive
O=C(COc1cccc(Br)c1)NN=C1c2ccccc2-c2ccccc21	none
O=S(=O)(c1ccccc1)N1CCN(C(=S)Nc2ccc(Br)cc2)CC1	none
O=C(N/N=C/c1c(O)ccc2ccccc12)c1ccc(Br)o1	OPRM1-OPRD1 ag 24.4 | OPRM1-D1 ag cf inactive | HTR5A ag counter inactive
O=C(COC(=O)c1c2c(nc3ccccc13)/C(=C\c1cccs1)CCC2)Nc1ccccc1	none
CC(c1ccccc1)n1cc(C(=O)NCc2ccccn2)nn1 (centres undefined)	none
CC/C(=N\NC(=O)c1ccc(CN(C)S(=O)(=O)c2ccc(C)cc2)cc1)c1ccc(OC(F)F)cc1	OPRM1-OPRD1 ag 31.2 | OPRM1-D1 ag cf inactive | HTR5A ag counter inactive
CCOC(=O)C1(CCCc2ccccc2)CCN(Cc2nccn2CC)CC1	none
CCN(CC)CCn1c2ccccc2c(=O)c2c(O)ccc(O)c21	OPRM1-OPRD1 ag 19 (no result: A1 inh) | OPRM1-D1 ag cf inactive | HTR5A ag counter inactive
COC(=O)c1c(NC(=O)C2COc3ccccc3O2)sc2c1CCN(C(C)=O)C2 (centres undefined)	none
Cc1cc(/C=C(\C#N)c2nc3ccccc3[nH]2)c(C)n1C	OPRM1-OPRD1 ag 27, HTR5A ag ctr 13 | OPRM1-D1 ag cf inactive | HTR5A ag counter inactive
Cc1ccc(S(=O)(=O)Nc2nc(C)c(C(=O)Nc3ccccc3)s2)cc1	none
CCOC(=O)C1(Cc2ccccc2)CCN(Cc2cn[nH]c2-c2ccccc2)CC1	OPRM1-OPRD1 ag 36.2 | OPRM1-D1 ag cf inactive | HTR5A ag counter 23.1
Nc1ccc2c(c1)C(=O)C(=O)c1ccccc1-2	OPRM1-OPRD1 ag 25.0 | OPRM1-D1 ag cf inactive | HTR5A ag counter inactive
Cc1c(/C=N/n2cnnc2)c2ccccc2n1CCOc1ccc(Cl)cc1	none
Cc1ccn2c(=O)nc(SCC(=O)N3N=C(c4cccs4)CC3c3ccc(F)cc3)nc2c1 (centres undefined)	none
CCC1Nc2ncnc(N3CCCCC3)c2N(Cc2ccc(Br)cc2)C1=O (centres undefined)	none
CCOC(=O)C1(Cc2cccc(F)c2)CCN(Cc2cnc(C)s2)CC1	OPRM1-OPRD1 ag 22.4 | OPRM1-D1 ag cf 23.7 | HTR5A ag counter inactive
CCOCCCn1c(C)nc2c(c1=O)c1nc3ccccc3nc1n2-c1ccc2c(c1)OCCO2	none (no result: HTR5A inv ctr, OPRM1-OPRD1 inv, OPRM1-OPRD1 ag, HTR5A ag ctr)
COc1ccc(C2CC(c3ccc4ccccc4c3OC(C)=O)=NN2C(C)=O)cc1 (centres undefined)	OPRM1-OPRD1 ag 129.3 | OPRM1-D1 ag cf 21.4 | HTR5A ag counter inactive
COc1ccc(C(=O)NCCCOC(C)C)cc1OC1CCN(C(C)=O)CC1	none
